These results are taken from PubChem BioAssay (NCI).

About 83,000 compounds went through this panel and 20% of them were active in at least one assay; those are over-represented in the sample as a whole.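 The test compound was applied at a single concentration to cells in 96-well plates for 48 hours, and percent growth was recorded.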 A number with no mark means an inactive call. Calls of active or inactive are those of the source. The calls were made as follows: active = growth percent below 10; inactive = the rest.

One test concerns PC-3 prostate. Kind of test: NCI-60 one-dose screen, 48 h (100 = growth as untreated, 0 = no growth, -100 = all killed). Particulars: 10 µM unless noted.
In the case of `CC1(C)CC[C@]2(C(=O)O)CC[C@]3(C)C(=CCC4[C@@]5(C)C[C@@H](O)[C@@H]6OC(c7ccco7)OC[C@@]6(C)C5CC[C@]43C)C2C1` (stereo partly specified), the growth was 20.8%. As for `Cn1cc(-c2cc3nc(-c4c[nH]c5ccc(Cl)cc45)cc(N)n3n2)c2ccccc21`, the growth was -80.9% (active). Take `COc1ccc(Cc2nn(CC(=O)N/N=C/c3ccc(F)cc3)c(=O)c3c(C)noc23)cc1`: the growth is 35.9%.

On to `COc1cc2nc(SCc3ccccc3)n(-c3ccc(Cl)cc3)c(=O)c2cc1OC`, for which the growth is 1.2% (active). For `Cc1cccc(-c2nc(Nc3cccc(S(N)(=O)=O)c3)c3ccccc3n2)c1`, the growth is 39.8%. In the case of `COc1ccc2[nH]cc(-c3nnc(N)nc3-c3cn(C)c4ncc(Br)cc34)c2c1`, the growth is 72.9%. The same measure, in the same setting: for `CCN(CC)c1ccc(/C=N/Nc2nc(-c3ccc(C)cc3)cs2)c(O)c1` the value was 70.5%; for `N/C(=N\c1nc2ccccc2s1)NC(=O)Nc1ccccc1Br`, 34.6%.

In a further test the test system is SK-MEL-5 melanoma. The description is as above. Particulars: 10 µM unless noted.
With `Cc1ccc(S(=O)(=O)c2nc(S(=O)(=O)c3ccc(C)cc3)c(Cl)s2)cc1`, the growth was 76.4%. The same measure, in the same setting: for `CCCCSc1nc(Nc2ccc(C(C)=O)cc2)c(C#N)c(-c2ccc(OC)cc2)n1` the value was 90.1%; for `CCOC(=O)C1=C(N)N(c2ccccc2)C2=C(C(=O)CC(C)(C)C2)C1c1ccc([N+](=O)[O-])cc1` (stereo unspecified), 96.5%; for `Cc1cccc(Nc2nc3ccccc3nc2/C=C/c2ccc(F)cc2)c1`, 88%. On the same count and under the same terms, the result for `Cc1cccc(NC(=O)CN2CCN(c3ncnc4c3cnn4-c3ccccc3)CC2)c1` reads 78.5%. In the case of `Cn1cc(-c2cc3nc(-c4c[nH]c5ccc(Br)cc45)cc(N)n3n2)c2ccccc21`, the growth was -77.8% (active). On to `C#CCOc1ccc(/C=N/Nc2nc(-c3cc4cc(OC)ccc4oc3=O)cs2)cc1OC`, for which the growth was 39.2%.

As for `CC1(C)CC[C@]2(C(=O)O)CC[C@]3(C)C(=CCC4[C@@]5(C)C[C@@H](O)[C@@H]6OC(c7ccc(F)cc7)OC[C@@]6(C)C5CC[C@]43C)C2C1` (stereo partly specified), the growth was 17.2%. Same read-out and setting: for `O=C(NN1C(=O)/C(=C/C=C/c2ccc([N+](=O)[O-])o2)SC1=S)c1cccc(O)c1` the value was -100% (active); for `Cc1ccc(C(=O)NN2C(=O)/C(=C/C=C/c3ccc([N+](=O)[O-])o3)SC2=S)cc1`, -100% (active). On to `N/C(=N\c1nc2ccccc2s1)NC(=O)Nc1c(Cl)cccc1Cl`, for which the growth was 22.4%. Take `O=C(CN1C(=O)/C(=C/c2ccccc2Cl)SC1=S)N1CCOCC1`: the growth was 98.9%. `CN(C)c1nc(NCCNS(=O)(=O)c2ccc(C3=Nc4c(N)nc(N)nc4NC(c4ccc(C(F)(F)F)cc4)C3)cc2)nc(Nc2ccc(F)cc2)n1` (stereo unspecified): the growth is -77.1% (active).

Regarding `O=C(CSc1nc2ccccc2c(=O)[nH]1)NCCN1CCCCC1`, the growth is 100%. For `Cn1cc(-c2nnc(N)nc2-c2c[nH]c3ccc(Br)cc23)c2cc(Br)cnc21`, the growth was 68%. With `O=C(O)Cn1c(O)c(/C=C2/C=c3cc4c(cc3=NC2=O)OCCO4)sc1=S`, the growth was 107%. The same measure, in the same setting: for `N/C(=N\c1nc2ccccc2s1)NC(=O)Nc1ccc(Cl)cc1Cl` the value was -56.5% (active); for `Cc1ccc(-c2nc(C#N)c(S(=O)(=O)N3CCN(S(=O)(=O)c4ccccc4)CC3)o2)cc1`, 0.485% (active). As for `COc1cccc(-c2nc(Nc3ccc(S(N)(=O)=O)cc3)c3ccccc3n2)c1`, the growth is 25.6%.

For the compound `COc1ccc(/C=C/c2nc3ccccc3n3c(-c4ccc(Cl)cc4)nnc23)cc1`, the growth was 98.6%.

Turning to `CNS(=O)(=O)c1ccc(Nc2ccc(C(F)(F)F)cc2)c(-c2cn(C)cn2)c1`, the growth was 60.1%. On the same count and under the same terms, for `CCS(=O)(=O)N1CCCC(C(=O)Nc2nc3ccc(NC(=O)c4ccc(F)c(OC)c4F)cc3s2)C1` (stereo unspecified) the value was -7.02% (active); for `C#CCOc1cc(N(CC)CC)ccc1C(C(=O)NC(C)(C)C)N(C(=O)C1CCc2cc(F)ccc2O1)c1cc(C)cc(C)c1` (stereo unspecified), 44.7%. On to `C#CCOc1ccc(/C=N/Nc2nc(-c3ccc(Cl)cc3)cs2)cc1OC`, for which the growth was 6.66% (active). In the case of `O=C(COc1ccc2c(c1)CCCC(=O)N2)NCc1ccccc1`, the growth was 82%. On the same count and under the same terms, for `CN(C)c1nc(NCCNS(=O)(=O)c2ccc(C3=Nc4c(N)nc(N)nc4NC(c4ccccc4)C3)cc2)nc(Nc2ccc(F)cc2)n1` (stereo unspecified) the value was 33.7%. Still for that read-out and setting: for `CC1(C)CC[C@]2(C(=O)O)CC[C@]3(C)C(=CCC4[C@@]5(C)C[C@@H](O)[C@@H]6OC(c7ccccc7F)OC[C@@]6(C)C5CC[C@]43C)C2C1` (stereo partly specified) the value was -34.6% (active); for `Cc1cccc(-c2nc(Nc3ccc(C)c(S(N)(=O)=O)c3)c3ccccc3n2)c1`, 29.5%. Same read-out and setting: for `COC(=O)C[C@](O)(CCCC(C)(C)O)C(=O)O[C@H]1C(OC)=C[C@@]23CCCN2CCc2cc4c(cc2[C@@H]13)OCO4` the value was -71.9% (active); for `Cn1cc(-c2cc(N)n3nc(-c4cn(C)c5ccccc45)cc3n2)c2cc(Cl)ccc21`, -67% (active).

Take `CC1(C)CC[C@]2(C(=O)O)CC[C@]3(C)C(=CCC4[C@@]5(C)C[C@@H](O)[C@@H]6OC(c7ccco7)OC[C@@]6(C)C5CC[C@]43C)C2C1` (stereo partly specified): the growth is -33.2% (active).

Regarding `Cn1cc(-c2cc3nc(-c4c[nH]c5ccc(Cl)cc45)cc(N)n3n2)c2ccccc21`, the growth is -84.8% (active). On the same count and under the same terms, the result for `COc1ccc(Cc2nn(CC(=O)N/N=C/c3ccc(F)cc3)c(=O)c3c(C)noc23)cc1` reads 82.2%; that for `COc1cc2nc(SCc3ccccc3)n(-c3ccc(Cl)cc3)c(=O)c2cc1OC`, 82.9%. As for `Cc1cccc(-c2nc(Nc3cccc(S(N)(=O)=O)c3)c3ccccc3n2)c1`, the growth is 56.5%.

In the case of `COc1ccc2[nH]cc(-c3nnc(N)nc3-c3cn(C)c4ncc(Br)cc34)c2c1`, the growth is 85.7%. In the case of `CCN(CC)c1ccc(/C=N/Nc2nc(-c3ccc(C)cc3)cs2)c(O)c1`, the growth was 79.7%. `N/C(=N\c1nc2ccccc2s1)NC(=O)Nc1ccccc1Br`: the growth was -55.3% (active).
